# Assay outcomes as filed in PubChem.
# NS1 inh = inhibitors of influenza NS1 protein function. Potency, µM (series often up to 46.1 µM), for the others: top-dose activity, positive = more growth. hit rate 0.4% among 270,000. AID 2326; calls by dose curve; also: potency is read from the fitted curve at half-maximal effect; actives are rising curves; nearly all actives have a fitted effect of over 50% in size
#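 A cell-based growth assay was used: compounds that relieve NS1-induced slow growth of budding yeast raise OD600. Assay medium was yeast nitrogen base with ammonium sulphate and -URA supplement, pH 6.0, with 2% galactose.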
# LmPK inhibitor = blocks Leishmania mexicana pyruvate kinase activity. purified LmPK, Kinase-Glo ATP luminescence, 1 h. Potency, µM (doses to about 57.5 µM), inactives show at the highest dose activity change, negative = inhibition, actives largely listed as inhibitors. hit rate 0.37% among 290,000. AID 1721; also: potency is read from the fitted curve at half-maximal effect; % is scaled to controls: 0 for no effect and ±100 for the full control effect
# Target sequence (Q27686 whole entry, looked up): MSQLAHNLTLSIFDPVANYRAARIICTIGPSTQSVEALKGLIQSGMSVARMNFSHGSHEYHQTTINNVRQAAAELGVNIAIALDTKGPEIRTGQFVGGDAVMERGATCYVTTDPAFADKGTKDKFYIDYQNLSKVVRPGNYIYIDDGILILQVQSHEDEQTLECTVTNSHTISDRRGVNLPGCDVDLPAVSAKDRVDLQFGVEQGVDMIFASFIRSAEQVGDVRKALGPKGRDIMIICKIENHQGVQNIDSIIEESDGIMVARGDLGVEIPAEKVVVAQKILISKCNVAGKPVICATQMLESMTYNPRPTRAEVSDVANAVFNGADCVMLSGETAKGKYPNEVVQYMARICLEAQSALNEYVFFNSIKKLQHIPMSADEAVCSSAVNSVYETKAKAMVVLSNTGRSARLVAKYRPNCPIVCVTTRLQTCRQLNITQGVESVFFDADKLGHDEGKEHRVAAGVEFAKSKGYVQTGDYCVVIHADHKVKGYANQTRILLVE
#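 ATP generated from ADP (0.1 mM) and PEP (0.5 mM) by 0.1 nM LmPK over 1 h at room temperature (pH 7.2 imidazole buffer) was detected by coupled luciferase luminescence. Values were normalized to uninhibited and no-enzyme wells.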
# CHX counter = counter-screen hit for Shiga toxin inhibitors, cycloheximide. cell reporter, cycloheximide protein synthesis inhibition counterscreen. hit rate 12% among 300,000. AID 2314. max response, %; in the data active = max response mostly above about 13%, no sharp cut-off; inactive = mostly below about 14%; also: read at 38.3 µM for the half of the compounds with a filed dose; 0% is about no effect
# Shiga toxin inh = blocks Shiga toxin action in Vero cells | AID 2315 | inhibition, % at 38.7 µM | hit rate 9.2% among 290,000 | Vero cells, Shiga toxin protein synthesis inhibition reporter; in the data active = inhibition mostly above about 28%, no sharp cut-off; inactive = mostly below about 43%; also: 0% is about no effect
# Giardia FBPA inh = inhibitors of Giardia lamblia fructose-1,6-bisphosphate aldolase; A8B2U2; purified Giardia FBPA; Potency, µM (titrated, usually from 59.6 µM), for the others: at the top dose activity, negative = inhibition, most hits filed as inhibitors; hit rate 0.71% among 290,000; also: potency is read from the fitted curve at half-maximal effect; % is scaled to controls: 0 for no effect and ±100 for the full control effect; nearly all actives have a fitted effect of over 55% in size
#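 40 nM FBPA preincubated 10 min at RT with compound (up to 57.5 uM final), then substrate plus GAPDH/TPI/NAD/arsenate coupling and diaphorase/resazurin added. Fluorescence read after 20 min at RT, 525/598 nm.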
# * = called active by the depositor; i = inactive; u = inconclusive; x = not tested or not shown; [ ] = another dose, or the depositor's remark. Hits are enriched below; roughly 14% of the tested compounds scored in any of these assays. Unless noted, calls follow the shape of the dose curve; as a rule, active = well fitted curve in the direction sought with a large enough effect; inconclusive = small, poorly fitted or top-dose-only effect, or another doubt; inactive = no such curve, though single readings can be large; an effect the other way counts as inactive or inconclusive.
SMILES,NS1 inh,LmPK inhibitor,CHX counter,Shiga toxin inh,Giardia FBPA inh
O=C(NCc1ccccc1)NCc1cccs1,-1.3%,5.2%,22.4*,41.5*,-0.4%
CCCn1c(CN2CCN(C(=O)OCC)CC2)nc2cc(NC(=O)C(C)C)ccc21,-0.8%,-0.8%,5.8,1.9,-1.6%
Cc1cc(C)n(CCCNC(=O)c2cc(COc3ccc(C)c(C)c3)on2)n1,-10.2%,-0.7%,4.5,-23.9,x
COc1cccc(/C=N/n2c(N)nc3ccccc32)c1OC,-55.8%,-0.5%,25.4*,37.5,-9.0%
Cc1ccc(C(=O)N2CCC(N3CCC(C(=O)N4CCOCC4)CC3)CC2)cc1C,23.5%,2.7%,-1.2,-5.1,-5.0%
CCOC(=O)c1c(C)[nH]c(C(=O)CSc2ccc(Cl)cc2)c1C,-5.3%,-2.1%,22.1*,88.7*,4.4%
COc1ccc(NC(=O)CCn2nnc(-c3ccc(C)cc3)n2)cc1OC,5.6%,5.2%,-2.2,-3.5,-0.4%
COc1cccc(O)c1O,x,x,x,x,17.7µM*
CCC(C)C(=O)OC1CC(O)C=C2C=CC(C)C(CCC(O)CC(O)CC(=O)O)C21 (stereo not given),x,x,x,x,-24.8%
O=C(NN=C1CCCC1)c1n[nH]c2c1CCC2,-0.8%,-16.2%,23.9*,27.0,2.8%
CC1=NOC(=O)/C1=C/c1ccc2c(c1)OCO2,x,-5.3%,1.0,-12.6,-26.5%
O=C(O)CCCN1CCCCC1,-8.3%,x,x,x,x
Cc1cc2c(c(=O)o1)C1O[C@](CCCCN3C(=O)c4ccccc4C3=O)(Cc3cc(C#N)ccc31)O2,u,-9.0%[11.5 µM],-1.5,i,2.5%[12.9 µM]
COc1ccc(C(=O)N/N=C/c2ccc(OC(=O)c3ccccc3)cc2)cc1,-38.6%,1.0%,-0.8,19.0,4.5%
O=C(/C=C/Nc1cccc(F)c1)c1ccco1,-121.3%,u,34.5*,76.1*,-2.8%
COc1ccc(Cl)cc1C(=O)Nc1ccc2c(c1)OCO2,-87.0%,4.7%,44.2*,87.4*,-20.3%
Cc1cccc(-c2noc(-c3ccccc3C(=O)NCc3ccco3)n2)c1,3.9%,3.2%,74.6*,124.6,-8.1%
CN(C)/C=C/C(=O)c1ccc(F)cc1,-35.6%,-2.2%,21.4*,98.8,-1.0%
CCCC1(c2ccccc2)NC(=O)N(CC(=O)Nc2cc(C)ccc2OC)C1=O (stereo not given),13.6%,0.7%,-1.5,-6.9,9.4%
CCN(CC)c1ccc(NC(=O)C2CC3CCC2C3)cc1 (stereo not given),-19.7%,0.3%,50.9*,107.4*,-20.7%
CCOC(=O)CNC(=O)CSc1nc(-c2ccc(C)cc2)ns1,x,-1.7%,23.9,48.0*,-1.5%
CC(=O)Nc1ccc(OCC(O)Cn2cccn2)cc1 (stereo not given),15.3%,1.2%,-2.6,-6.7,-0.5%
C=C(C[C@]1(C(=O)OC)CC2(CC=C(C)C)C(=O)C(C(=O)CC(C)C)=C(O)C(CC=C(C)C)(C1)C2=O)C(=O)OC (stereo not given in full),x,x,x,x,0.7%
COCCN(Cc1ccc(C)c(Br)c1)C(=O)Cn1cnc(S(=O)(=O)N2CCCC2)c1,4.5%,-0.5%,3.3,-7.5,x
Cc1ccc(Cn2ccsc2=NC(=O)CCl)cc1,x,0.7%,32.1*,44.6*,4.1%
SMILES,NS1 inh,LmPK inhibitor,CHX counter,Shiga toxin inh,Giardia FBPA inh
Cc1ccc(OCCn2c(=O)sc3ccccc32)cc1,-6.1%,4.9%,45.0*,60.5*,-5.9%
COc1ccccc1OCCCOc1ccc([N+](=O)[O-])cc1Cl,-19.0%,5.5%,50.0*,125.7*,x
COc1ccc(-c2nc(-c3ccccc3)c(Nc3c(C)cccc3C)o2)cc1,x,x,x,x,-5.5%
Cc1cccc(N=c2c([N+](=O)[O-])nn(-c3ccc(Cl)cc3)n2O)c1,-4.0%,-0.1%,19.6*,34.8,-11.6%
CC(Cc1ccccc1)C(=O)NCCc1c[nH]c2ccccc12 (stereo not given),x,x,x,x,-11.7%
CCc1cc(C(c2cccc(OC)c2)N2CCOCC2)c(NC(=O)c2ccccc2)s1 (stereo not given),-10.3%,3.5%,37.6*,60.9,1.8%
O=[N+]([O-])c1nn(-c2cccc(Cl)c2)n(O)c1=NCc1cccnc1,-18.0%,-1.0%,22.6*,13.5,-3.2%
Cc1ccc(N2C(=O)CS(=O)(=O)CC2=O)cc1,4.5%,-1.5%,-6.8,15.0,2.4%
CC1=NN(C(N)=S)C(=O)C1N=Nc1cccc(Cl)c1 (stereo not given),-49.5%,2.0%,44.0*,78.9*,21.7%
CC(/C=C/c1cccs1)=C\C(=O)O,-39.5%,-0.3%,4.7,70.1,7.4%
CCC1=NN=C(c2ccc(F)cc2)C(c2c[nH]c3ccccc23)N1O (stereo not given),4.0%,4.2%,27.7,74.0*,-9.5%
